Drawing on PubChem BioAssay (NCATS), this text covers Potency and viability for seven molecules.

Results filed as inconclusive are left out. Unmarked numbers belong to inactive results. Activity calls are given as the source filed them. Calls come from the whole dose curve; as a rule, active = well fitted curve in the direction sought with a large enough effect; inconclusive = small, poorly fitted or top-dose-only effect, or another doubt; inactive = no such curve, though single readings can be large; an effect the other way counts as inactive or inconclusive.

Assay [1] can be described thus: BET inhibitor-based combinations targeting novel dependencies in MECOM-rearranged (r) AML: SET-2 cell line (AID 2202231).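 For viability: plate controls were DMSO treated cells for no effect and wells without cells for full effect.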 Note: nearly all actives have a fitted effect of over 35% in size. To be noted: SET-2 AML cells viability, CellTiter-Glo luminescence, 48 h; viability: stronger effect = lower value, concentration not given here. Put shortly: (§1)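 A 48 hr incubation preceded viability reading by CellTiter-Glo, with 15 min room-temperature development. Dose series had 11 points; normalization used DMSO and empty wells; AUC was computed and mean-centered per line as Z-AUC.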
A general note: ATP-based viability assays read luminescence as a measure of living cells.

Assay [2] can be described thus: BET inhibitor-based combinations targeting novel dependencies in MECOM-rearranged (r) AML: OCI-AML3 cell line (AID 2202232). Note: nearly all actives have a fitted effect of over 35% in size. To be noted: Potency: OCI-AML3 viability. Summed up:
as §1

The nature of assay [3]: BET inhibitor-based combinations targeting novel dependencies in MECOM-rearranged (r) AML: MV-4-11 cell line (AID 2202233). Note: nearly all actives have a fitted effect of over 45% in size. Put shortly: (§2)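 Each compound is tested in an 11-point concentration series against 500 seeded cells/well for 48 hr. The luminescent viability signal is normalized to DMSO and blank wells, then reduced to AUC and a cell-line-centred Z-AUC.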
The nature of assay [4]: BET inhibitor-based combinations targeting novel dependencies in MECOM-rearranged (r) AML: HNT-34 cell line (AID 2202234). Note: nearly all actives have a fitted effect of over 35% in size. Put shortly:
as §2

Assay [5] is described as follows: BET inhibitor-based combinations targeting novel dependencies in MECOM-rearranged (r) AML: UCSD-AML1 cell line (AID 2202235). Note: nearly all actives have a fitted effect of over 40% in size. Put shortly:
as §2

Assay [6] is described as follows: BET inhibitor-based combinations targeting novel dependencies in MECOM-rearranged (r) AML: AML-191 cell line (AID 2202236; note: nearly all actives have a fitted effect of over 35% in size). Put shortly:
as §1

Assay [7] is described as follows: BET inhibitor-based combinations targeting novel dependencies in MECOM-rearranged (r) AML: AML-194 cell line (AID 2202237; note: nearly all actives have a fitted effect of over 40% in size). Put shortly:
as §1
Potency is the fitted concentration of half-maximal effect.

On to `COc1cc(O)c2c(c1)C1OC1C[C@H](O)[C@H](O)C(=O)C=CC[C@H](C)OC2=O` (stereo partly specified), for which the Potency in assay [1] is 5900 nM (active); in assay [2], 742 nM (active); in assay [3], 132 nM (active); in assay [4] it was 934 nM (active); in assay [5], 1480 nM (active); in assay [6] it was 1320 nM (active). The Potency in assay [7] is 1480 nM (active).

By viability is commonly meant a read-out of living cells in per cent, often relative to untreated cells. Consider `O=C(C[C@@H]1C/C=C\CCC(=O)O[C@H](c2ccccc2)CNC1=O)NCc1ccc(Cl)cc1`, for which, in assay [1], the viability was 117%. For the same molecule, the Potency entry in assay [2], in assay [3], in assay [4], in assay [6] and in assay [7] was “inactive” each time.

Regarding `C[C@@]12O[C@@H](C[C@]1(O)CO)n1c3ccccc3c3c4c(c5c6ccccc6n2c5c31)CNC4=O`, the Potency is 417 nM (active) in assay [1]; 417 nM (active) in assay [2]; 11.8 nM (active) in assay [3]; 118 nM (active) in assay [5]; 52.5 nM (active) in assay [6].

As to `CNc1ncc2cc(-c3cc(NC(=O)NCCC(C)(C)C)c(F)cc3C)c(C)nc2n1`, the Potency was 2350 nM (active) in assay [1], 662 nM (active) in assay [2], 468 nM (active) in assay [3] and 1050 nM (active) in assay [5].

As for `CC(=O)OCC(=O)[C@@]12OC(C)(C)O[C@@H]1C[C@H]1[C@@H]3C[C@H](F)C4=CC(=O)C=C[C@]4(C)[C@@]3(F)[C@@H](O)C[C@@]12C`, in assay [1], the viability is 105%. Besides, the Potency entry in assay [2], in assay [3], in assay [5] and in assay [6] was “inactive” throughout.

On to `Cc1ccc(NS(=O)(=O)c2cccc(C#N)c2)c2[nH]cc(C#N)c12`, for which the Potency was 14800 nM (active) in assay [1], 1180 nM (active) in assay [2], 296 nM (active) in assay [3] and 833 nM (active) in assay [5].

`CC1=NN(c2ccc(C(=O)O)cc2)C(=O)/C1=C/c1ccc(-c2cc(C)c(C)cc2[N+](=O)[O-])o1`: in assay [1], the viability was 112%. In addition, the Potency in assay [2] was 235 nM (active). The Potency result in assay [3], in assay [5] and in assay [6] was “inactive” in each case.
